A collection of fitness landscapes (doi:10.1016/j.celrep.2020.107928)
The full ranking holds about 81,000 sequences; the median of “one-hybrid fitness for binding NBS DNA” is about -0.1, and the highest 2% start at about 0.36. What follows is part of a selection rich in the highest values, with near analogues and random picks from the rest.

B1: Caulobacter ParB omega fusion; a variant is named by its letters at X, in order, B8GW30 (parent)
chain: MESVVVGEPGMSEGRRGLGRGLSALLGEVDAAPAQAPGEQLGGSREAPIEILQRNPDQPRRTFREEDLEDLSNSIREKGVLQPILVRPSPDTAGEYQIVAGERAWRAAQRAGLKTVPIMVRELDDLAVLEIGIIENVQRADLNVLEEALSYKVLMEKFERTQENIAQTIGKSXSHVANXMRLLXLPDEVQSYLVSGELTAXHARAIAAAADPVALAKQIIEGGLSVRETEALARKAPNLSAGKSKGGRPPRVKDTDTQALESDLSSVLGLDVSIDHRGSTGTLTITYATLEQLDDLCNRLTRGI

Variants of: B1
Test: one-hybrid fitness for binding NBS DNA (the Noc-binding site; scaled: cognate 1, non-cognate 0); higher = stronger binding
Conditions: with NBS DNA site
How it was run: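 The reporter was HIS3, with the binding site 19 bp from the promoter, in E. coli USO used for bacterial one-hybrid selection of Caulobacter ParB libraries with four specificity codons randomised. Growth was on M9 lacking histidine, with 0.1 mM IPTG and 5 mM 3-AT, for 48 hours at 37°C. Illumina sequencing covered plasmids before and after selection; three replicate libraries were pooled and variants with under 10 reads dropped. A fitness score is the log change in variant-to-wild-type read ratio, rescaled to the cognate and non-cognate references.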

| Variant | one-hybrid fitness for binding NBS DNA |
| --- | --- |
| GPQT | ≤ 0.2 |
| EHTR | ≤ 0.2 |
| QQSS | 0.436 |
| QQSN | ≤ 0.2 |
| QQWG | ≤ 0.2 |
| QQWS | 0.397 |
| QQWF | ≤ 0.2 |
| QQSH | 0.208 |
| QQDN | ≤ 0.2 |
| QQYN | ≤ 0.2 |
| QQHS | 0.476 |
| QQHN | ≤ 0.2 |
| QQHD | ≤ 0.2 |
| QQRN | 0.466 |
| AVSG | ≤ 0.2 |
| DTKE | ≤ 0.2 |
| VVTF | ≤ 0.2 |
| TFLI | ≤ 0.2 |
| TFAN | ≤ 0.2 |
| CKWT | ≤ 0.2 |
| QQLH | 0.22 |
| QQLP | ≤ 0.2 |
| QQGP | ≤ 0.2 |
| QQNS | 0.515 |
| QQYS | 0.406 |

| Variant | one-hybrid fitness for binding NBS DNA |
| --- | --- |
| QQNM | 0.206 |
| QQGN | ≤ 0.2 |
| QQGS | 0.443 |
| QQLS | 0.373 |
| QQDS | 0.282 |
| DMCG | ≤ 0.2 |
| LNDN | ≤ 0.2 |
| HIRY | ≤ 0.2 |
| MHFS | ≤ 0.2 |
| ATTP | ≤ 0.2 |
| ESGF | ≤ 0.2 |
| LAAR | ≤ 0.2 |
| SNHH | ≤ 0.2 |
| VFVQ | ≤ 0.2 |
| PNVF | ≤ 0.2 |
| NEKR | ≤ 0.2 |
| QQAM | ≤ 0.2 |
| QQFS | 0.284 |
| QQAS | 0.435 |
| VHVQ | ≤ 0.2 |
| TYPP | ≤ 0.2 |
| SRMD | ≤ 0.2 |
| YAHL | ≤ 0.2 |
| QRVT | 0.69 |
| QRKT | 0.848 |

| Variant | one-hybrid fitness for binding NBS DNA |
| --- | --- |
| NRKT | 0.213 |
| DRKT | ≤ 0.2 |
| SAIP | ≤ 0.2 |
| QINI | ≤ 0.2 |
| TTRR | 0.378 |
| TTVR | ≤ 0.2 |
| TCKR | 0.262 |
| TTKR | 0.372 |
| TTDR | ≤ 0.2 |
| TTYR | ≤ 0.2 |
| LKIL | ≤ 0.2 |
| PMKT | ≤ 0.2 |
| LRKL | ≤ 0.2 |
| DLDT | ≤ 0.2 |
| NAVF | ≤ 0.2 |
| TRTI | ≤ 0.2 |
| AVGC | ≤ 0.2 |
| RRKT | 0.814 |
| RRKW | 0.351 |
| RCVT | 0.319 |
| RRVT | 0.755 |
| RGKT | 0.24 |
| GGMT | ≤ 0.2 |
| TPSP | ≤ 0.2 |
| YMFT | ≤ 0.2 |

| Variant | one-hybrid fitness for binding NBS DNA |
| --- | --- |
| DRVR | ≤ 0.2 |
| DRKR | 0.238 |
| KLKR | 0.319 |
| KRKR | 0.849 |
| KCVR | ≤ 0.2 |
| KRVR | 0.456 |
| IHAG | ≤ 0.2 |
| CWRR | ≤ 0.2 |
| HRDS | ≤ 0.2 |
| RKDD | ≤ 0.2 |
| RKND | ≤ 0.2 |
| RKNS | 0.606 |
| RKDP | ≤ 0.2 |
| RKDS | 0.412 |
| RKNN | ≤ 0.2 |
| FIER | ≤ 0.2 |
| PSMI | ≤ 0.2 |
| EAPS | ≤ 0.2 |
| ECPR | ≤ 0.2 |
| EAPR | 0.408 |
| EAPH | ≤ 0.2 |
| EAIR | ≤ 0.2 |
| EAPF | 0.532 |
